Values of other authors as cited in PubChem BioAssay AID977611.
The campaign covered roughly 3,900 compounds. About 3,900 (100%) were called active. No cut-off is given here; in the data, nearly all actives have Kd up to about 4200 µM. So high a share suggests a set chosen from earlier hits. This is one part of the list. Numbered stars: 1 amine (or outer) side, 2 acyl side, 3 side chain; on linkers, the order of the positions; unused ones are H or OH. Starred links: 1 amine or outer side, 2 acyl side, 3 side chain; linkers in the order of their positions; H or OH if unused. Where a SMILES comes first, the peptide text is derived from it. Non-standard residues stand in square brackets, D forms with d. Square brackets hold non-standard residues; d marks the D form. Residues, ends and D or L forms follow the SMILES beside them. Peptide text beside a SMILES is read from it. [ ]: non-standard residue; d: D form. X1 = O=C([C@H](Cc1ccc(O[P+](O)(O)O)cc1)N[*:1])[*:2]; Thr(P(OH)3+) = C[C@@H](O[P+](O)(O)O)[C@H](N)C(=O)O

Assay: PubChem AID 977611
Conditions: PDB protein-ligand complexes, literature Kd

CC(C)CC(=O)C(O)(O)[C@@H](O)CO[P+](O)(O)O
Kd (protein: Transcriptional regulator LsrR, PDB entry 4l50): 880 nM (active)

CC(=O)C(O)(O)[C@@H](O)CO[P+](O)(O)O
Kd (protein: Transcriptional regulator LsrR, PDB entry 4l4z): 2100 nM (active)

CC(CO)CCC[P+](O)(O)O[P+](O)(O)O (stereo not drawn)
Kd (protein: Intracellular B30.2 Domain of BTN3A1, PDB entry 4n7u): 510 nM (active)

Nc1nc2c([nH]c[n+]2[C@@H]2O[C@H](CO[P+](O)(O)O[P+](O)(O)O)[C@@H](O)[C@H]2O)c(=O)[nH]1
Kd (protein: Ferrous iron uptake transporter protein B FeoB(A143S mutant), PDB entry 4non): 5710 nM (active) | Kd (protein: GTPase domain of Septin 10 from Schistosoma mansoni, PDB entry 4kv9): 146000 nM (active) | Kd (protein: Interferon-induced GTP-binding protein Mx1 stalkless-MxA, PDB entry 4p4t): 41000 nM (active) | Kd (protein: Mitochondrial dynamic protein MID51, PDB entry 4nxv): 3800 nM (active)

Nc1nc2c([nH]c[n+]2[C@@H]2O[C@H](CO[P+](O)(O)O[P+](O)(O)C[P+](O)(O)O)[C@@H](O)[C@H]2O)c(=O)[nH]1
Kd (protein: Interferon-induced GTP-binding protein Mx1 stalkless-MxA, PDB entry 4p4s): 11500 nM (active)

Nc1nc2c([nH]c[n+]2[C@@H]2O[C@H](CO[P+](O)(O)O[P+](O)(O)O[P+](O)(O)O)[C@@H](O)[C@H]2O)c(=O)[nH]1
Kd (protein: GTPase domain of Septin 10 from Schistosoma mansoni, PDB entry 4kva): 115000 nM (active) | Kd (protein: eukaryotic translation initiation factor eIF5B (517-858) from Chaetomium thermophilum, PDB entry 4ncn): 2120 nM (active)

Nc1nc2c([nH]c[n+]2[C@@H]2O[C@@H]3CO[P+](O)(O)O[C@H]3[C@H]2O)c(=O)[nH]1
Kd (protein: Cyclic nucleotide-gated potassium channel mll3241, PDB entry 4muv): 1730 nM (active)

CCCCCCCCCCC[C@@H](O)CC(=O)O[C@@H]1[C@@H](N)[C@@H](O[P+](O)(O)O[P+](O)(O)OC[C@H]2O[C@@H](n3ccc(=O)[nH]c3=O)[C@H](O)[C@@H]2O)O[C@H](CO)[C@H]1O
Kd (protein: UDP-3-O-[3-hydroxymyristoyl] N-acetylglucosamine deacetylase, PDB entry 4mdt): 10000 nM (active)

CC(=O)N[C@H]1[C@@H](O[P+](O)(O)O[P+](O)(O)OC[C@H]2O[C@@H](n3ccc(=O)[nH]c3=O)[C@H](O)[C@@H]2O)O[C@H](CO)[C@@H](O)[C@@H]1O
Kd (protein: UDP-N-acetylglucosamine 1-carboxyvinyltransferase(C115D mutant), PDB entry 3v4t): 77000 nM (active) | Kd (protein: UDP-N-acetylglucosamine 1-carboxyvinyltransferase, PDB entry 3upk): 50000 nM (active)

CC1=C(SC[C@H](NC(=O)CC[C@H](N)C(=O)O)[C@H](O)NCC(=O)O)C(=O)c2ccccc2C1=O
Kd (protein: protein yqjG, PDB entry 4g0k): 4300 nM (active)

CCCCCCCCCCCCOS(O)(O)O
Kd (protein: Beta-lactoglobulin, PDB entry 4gny): 52000 nM (active)

H-MRYGQSPNM-OH
Kd (protein: Protein HTP-2, PDB entry 4tzn): 300 nM (active)

CC[C@H](C)[C@H](NC(=O)[C@@H](NC(=O)[C@H](CC(C)C)NC(=O)[C@H](CCC(=O)O)NC(=O)[C@H](CCC(=O)O)NC(=O)[C@H](CCC(N)=O)NC(=O)[C@@H]1CCCN1C(=O)[C@H](CC(=O)O)NC(=O)[C@H](CO)NC(=O)CNC(=O)[C@H](Cc1ccc(O)cc1)NC(=O)[C@H](CC(C)C)NC(=O)[C@H](CCC(=O)O)NC(=O)[C@H](C)NC(=O)[C@H](CC(C)C)NC(=O)[C@@H](N)CCSC)[C@@H](C)CC)C(=O)O
Kd (protein: mouse Partitioning defective 3 homolog, PDZ 3 domain, PDB entry 2koh): 6000 nM (active)

CC(=O)N1CCC[C@H]1C(=O)N[C@@H](CC(C)C)C(=O)N[C@@H](Cc1c[n+](C)cn1CCCCCCCCc1ccccc1)C(=O)N[C@@H](CO)C(=O)N[C@H](C(N)=O)[C@@H](C)O[P+](O)(O)O (Ac-PL[X1]S[Thr(P(OH)3+)]-NH2)
Kd (protein: Serine/threonine-protein kinase PLK1 PBD, PDB entry 4o6w): 3 nM (active)

H-EPQYEEIPIYL-OH
Kd (protein: P56 LCK Tyrosine kinase, PDB entry 1lcj): 1 nM (active)

CC[C@H](C)[C@H](NC(=O)[C@H](CCC(=O)O)NC(=O)[C@H](CC(C)C)NC(=O)[C@@H](NC(=O)[C@H](CC(=O)O)NC(=O)[C@@H]1CCCN1C(=O)[C@H](CC(=O)O)NC(=O)[C@@H](N)CC(N)=O)[C@@H](C)O[P+](O)(O)O)C(=O)N[C@@H](Cc1ccc(O)cc1)C(=O)N[C@@H](CO)C(=O)O (H-NDPD[Thr(P(OH)3+)]LEIYS-OH)
Kd (protein: Serine/threonine-protein kinase RAD53, PDB entry 2a0t): 15000 nM (active)

NCC(=O)N[C@@H](CCCN=C(N)N)C(=O)NCC(=O)N[C@@H](CC(=O)O)C(=O)N[C@@H](CO)C(=O)N1CCC[C@H]1C(=O)O
Kd (protein: Integrin alpha 5-beta 1, PDB entry 4wk2): 115 nM (active)

O=C1CCN([C@H]2C[C@H](O)[C@@H](CO[P+](O)(O)O)O2)C(=O)N1
Kd (protein: Thymidylate synthase, PDB entry 4knz): 8500 nM (active)

CC(C)C[C@H](N)C(=O)N[C@@H](Cc1ccc(O[P+](O)(O)O)cc1)C(=O)N[C@@H](CC(=O)O)C(=O)O
Kd (protein: THROMBIN, LIGHT CHAIN & THROMBIN, HEAVY CHAIN, PDB entry 4ch8): 1030 nM (active)

H-NELNNNAP-OH
Kd (protein: SPRY DOMAIN-CONTAINING SOCS BOX PROTEIN 1, PDB entry 2jk9): 150 nM (active)

CC(C)C[C@H](NC(=O)[C@@H](N)CC(=O)O)C(=O)N[C@@H](Cc1ccc(O[P+](O)(O)O)cc1)C(=O)N[C@@H](CC(=O)O)C(=O)N[C@@H](Cc1ccc(O[P+](O)(O)O)cc1)C(=O)N[C@@H](Cc1ccc(O[P+](O)(O)O)cc1)C(=O)N1CCC[C@H]1C(=O)O
Kd (protein: THROMBIN, LIGHT CHAIN & THROMBIN, HEAVY CHAIN, PDB entry 4ch2): 1030 nM (active)

CC[C@H](C)[C@H](NC(=O)[C@H](Cc1ccc(O[P+](O)(O)O)cc1)NC(=O)[C@H](CC(=O)O)NC(=O)[C@@H](N)CC(N)=O)C(=O)N[C@@H](CC(=O)O)C(=O)N[C@@H](CC(N)=O)C(=O)N1CCC[C@H]1C(=O)O (H-ND[X1]IDNP-OH)
Kd (protein: E3 ubiquitin-protein ligase CBL, PDB entry 3bun): 610 nM (active)

NC(=O)CC[C@H](NC(=O)[C@@H](N)Cc1cnc[nH]1)C(=O)N[C@@H](Cc1ccc(O[P+](O)(O)O)cc1)C(=O)N[C@@H](Cc1ccc(O[P+](O)(O)O)cc1)C(=O)N[C@@H](CC(N)=O)C(=O)N[C@@H](CC(=O)O)C(=O)N[C@@H](Cc1ccccc1)C(=O)N1CCC[C@H]1C(=O)O (H-HQ[X1][X1]NDFP-OH)
Kd (protein: Grb2 SH2 domain, pY-Clamp Shc1_pY239/240, PDB entry 4jmh): 2.1 nM (active)
